Experimental findings from PubChem BioAssay (EPA / NIEHS) are described below.

Inconclusive results are not listed. Activity calls are given as the source filed them. The calls were made as follows: active = hit-call score of the fitted dose curve at least 0.9, where 1 is the maximum; inconclusive = response in the unintended direction; inactive = score below 0.9.

In general, AC50 refers to the midpoint of the concentration-response curve, whichever way the signal moves.

Sequence of Estrogen receptor (Homo sapiens) (P03372 whole entry, looked up): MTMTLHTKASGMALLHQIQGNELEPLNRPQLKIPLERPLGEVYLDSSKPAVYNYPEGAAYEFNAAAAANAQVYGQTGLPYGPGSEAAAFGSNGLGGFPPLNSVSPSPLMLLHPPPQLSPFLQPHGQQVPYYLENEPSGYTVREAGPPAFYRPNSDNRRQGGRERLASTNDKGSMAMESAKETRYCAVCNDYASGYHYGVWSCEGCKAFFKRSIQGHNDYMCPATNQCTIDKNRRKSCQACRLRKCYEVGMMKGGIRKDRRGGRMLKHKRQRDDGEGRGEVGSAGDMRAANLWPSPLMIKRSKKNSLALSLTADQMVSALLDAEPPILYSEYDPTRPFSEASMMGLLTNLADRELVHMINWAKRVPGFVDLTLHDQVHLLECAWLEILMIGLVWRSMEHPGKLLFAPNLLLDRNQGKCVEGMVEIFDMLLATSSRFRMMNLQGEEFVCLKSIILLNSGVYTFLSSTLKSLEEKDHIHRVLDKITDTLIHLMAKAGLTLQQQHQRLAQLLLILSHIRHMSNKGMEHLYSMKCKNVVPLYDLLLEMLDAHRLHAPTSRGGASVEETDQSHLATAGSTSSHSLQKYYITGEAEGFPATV

The first assay addresses Estrogen receptor (Homo sapiens) (UniProt P03372). The assay can be described thus: CCTE_Deisenroth_AIME_384WELL_LUC_Active: CCTE's 384-well Estrogen Receptor Transactivation Assay with AIME metabolic competence (ERTA luciferase; metabolism positive), Deisenroth Lab (AID 2284030). Put shortly: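 Estrogenic luciferase signal in VM7Luc4E2 cells is measured at 24 hour, after chemicals have been preconditioned 2 hours with PB/BNF-induced rat hepatic S9 in alginate. Gain of signal is fitted relative to 17beta-estradiol, across 0.002 - 200 uM.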
Regarding `CSc1ccc(Oc2ccc(S(N)(=O)=O)cc2CN(C)C)cc1C`, the compound was called inactive.
On the same count and under the same terms, the entry for `CC1=C(C)S(=O)(=O)CCS1(=O)=O` is “inactive”.
Turning to `O=C(O)CN(CC(=O)O)CC(=O)O`, the concentration at half-maximal activity (AC50) is 28.5 µM (active).
On to `c1ccc2occc2c1`, for which the result was inactive.
The same measure, in the same setting: the entry for `Cc1ccc(C(C)(C)C)c(O)c1` is “inactive”.

Test system in the next assay: not listed separately
The assay can be described thus: CCTE_Deisenroth_AIME_384WELL_CTox_Active: Cytotoxicity Assessment (CTOX) in CCTE's 384-well Estrogen Receptor Transactivation Assay with AIME metabolic competence (metabolism positive), Deisenroth Lab (AID 2284037).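 Also: chemicals first conditioned 2 h by alginate-bound induced rat liver S9 before cells; activity means signal loss indicating cell death.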 Put shortly: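 Cytotoxicity in VM7Luc4E2 breast cells, 24 hour, measured as protease-substrate fluorescence loss, after 2-hour metabolic conditioning with induced rat hepatic S9 in alginate microspheres. Concentrations 0.002 - 200 uM, 10 points, bidirectional fitting.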
Take `Nc1nc(=S)c2[nH]cnc2[nH]1`: the call was inactive.
For `CSc1ccc(Oc2ccc(S(N)(=O)=O)cc2CN(C)C)cc1C`, the outcome was inactive.
`CC1=C(C)S(=O)(=O)CCS1(=O)=O`: the concentration at half-maximal activity (AC50) is 172 µM (active).
As for `O=C(O)CN(CC(=O)O)CC(=O)O`, the outcome was inactive.
The same measure, in the same setting: for `c1ccc2occc2c1` the value was “inactive”.
For the compound `CC(C)NCC(O)c1ccc(O)c(O)c1` (stereo not given), the AC50 was 106 µM (active).
As to `C/C=C/c1ccc(OC)cc1`, the call was inactive.
Same read-out and setting: for `Cc1ccc(C(C)(C)C)c(O)c1` the value was “inactive”.

Test system in the next assay: not listed separately
The assay can be described thus: CCTE_Deisenroth_AIME_384WELL_CTox_Inactive: Cytotoxicity Assessment (CTOX) in CCTE's 384-well Estrogen Receptor Transactivation Assay without AIME metabolic competence (metabolism negative), Deisenroth Lab (AID 2284039).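 Also: cell viability via live-cell protease substrate cleaved to fluorescent probe; cells exposed 24 h to medium preincubated 2 h with alginate-water beads without S9; loss of fluorescence signal means loss of viability.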 In outline: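 Fluorescence from a live-cell protease substrate, read after 24 h in VM7Luc4E2 cells, indicated viability. Test medium came from a 2 h AIME step without hepatic S9 (alginate-water microspheres); concentrations spanned 0.002 - 200 uM, single technical replicate per run.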
Regarding `Nc1nc(=S)c2[nH]cnc2[nH]1`, the call was inactive.
Same read-out and setting: the entry for `CSc1ccc(Oc2ccc(S(N)(=O)=O)cc2CN(C)C)cc1C` is “inactive”.
In the case of `CC1=C(C)S(=O)(=O)CCS1(=O)=O`, the AC50 is 100 µM (active).
In the case of `c1ccc2occc2c1`, the compound was classed as inactive.
Regarding `CC(C)NCC(O)c1ccc(O)c(O)c1` (stereo not given), the AC50 is 100 µM (active).
Take `C/C=C/c1ccc(OC)cc1`: the outcome was inactive.
On the same count and under the same terms, for `Cc1ccc(C(C)(C)C)c(O)c1` the value was “inactive”.
